FMDV antiviral = foot and mouth disease virus antiviral activity. Potency, µM (highest dose often 57.9 µM), hits mostly inhibitors. FMDV antiviral cell-based qHTS. 410,000 tested, 1.2% active; calls by dose curve; tested in HEK293T cells; further: read-out not given here; nearly all actives have a fitted effect of over 45% in size
LASV entry inh = Lassa virus entry inhibition; Lassa virus pseudotype entry inhibition, cell reporter; Potency, µM (doses to about 37.9 µM), usual class: inhibitors; 300,000 tested, 1.2% active; calls by dose curve; tested in HEK293 cells; further: nearly all actives have a fitted effect of over 50% in size
Marburg entry inh = blocks Marburg virus binding to or entry into cells. Potency, µM (titrated, usually from 37.8 µM), most hits filed as inhibitors. Marburg virus pseudotyped entry inhibition, cell reporter. 300,000 tested, 1.8% active. AID 540276; calls by dose curve; tested in HEK293 cells
HCMV inh = inhibitors of human cytomegalovirus | HFF cells, HCMV-luciferase reporter, 72 h; active compounds read low | activity change, negative = inhibition, % at 57.5 µM | 410,000 tested, 4.5% active; in the data active means activity change below about -60%; inconclusive means no clear call, values can overlap the other calls; inactive means above about -39%
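HFF cells seeded 16 h at 37C, treated with compounds, infected with luciferase-reporter HCMV at MOI 1 PFU/cell; luciferase read at 72 h post infection, normalized to buffer-only and Salinomycin controls.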
Numbers stand for hits; i = inactive; ? = inconclusive; nt = no result given; ! = not confirmed by another sample. Sampled rows, rich in hits. Any-hit rate of the full collection: about 6.2%.

SMILES | FMDV antiviral | LASV entry inh | Marburg entry inh | HCMV inh
CCOc1ccc(NC(=O)c2ccc3c(=O)n4c(nc3c2)CCCCC4)cc1 | ? | i | i | -63!
O=C(Nc1ccc(Oc2ccccc2)cc1)c1cnc2n(c1=O)CCS2 | ? | nt | nt | -86
COc1ccc(CC(=O)Nc2nc3c(s2)CC(C)CC3)cc1 (stereo unspecified) | i | i | ? | i
Cc1cc(C(=O)NCc2cc(F)cc3c2OCOC3)nn1C | i | i | i | i
N#CCSc1nc(Nc2ccc3c(c2)OCO3)c2ccccc2n1 | 22µM | i | ? | -63
O=C(c1ccc(N2CCN(C(=O)c3ccc(F)c(F)c3)CC2)cc1)c1cccc(F)c1 | i | nt | nt | -72
CCC(=O)OCCn1c(=O)c2cc3c(=O)n(CCOC(=O)CC)c(=O)c3cc2c1=O | i | i | i | i
O=C(COC(=O)/C=C/c1cccs1)NC1CC1 | i | ? | ? | -60.4
CC(C)c1nnc(NC(=O)c2nc(S(=O)(=O)Cc3ccc(F)cc3)ncc2Cl)s1 | i | ? | ? | -101.9
COCCCN1C(=O)C(=O)/C(=C(/O)c2ccc(C)cc2)C1c1ccccc1 (stereo unspecified) | i | i | i | i
c1ccc(-c2ccc(-c3cn4c(n3)CCC4)cc2)cc1 | ? | 10µM | 7.1µM | -62
COc1ccc2nc(NC(=O)c3cccc(S(=O)(=O)N4CCOCC4)c3)sc2c1 | ? | ? | ? | i
CCN(CC)c1ccc(S(=O)(=O)N(CC)CC)cc1NC(=O)c1cccnc1 | i | ? | i | i
CC(=O)c1c(C)[nH]c(C(=O)OCC(=O)Nc2cc(Cl)ccc2[N+](=O)[O-])c1C | 28.2µM | nt | i | i
Cc1ccc(C)c(NC(=O)c2nc(S(=O)(=O)Cc3ccc(F)cc3)ncc2Cl)c1 | 28.2µM | ? | i | -100.3
COc1ccc(OC)c(N2C(=O)C(Cl)=C(N3CCOCC3)C2=O)c1 | i | i | i | i
CN1CCCN(C(c2ccccc2)c2ccc(Cl)cc2)CC1 (stereo unspecified) | i | 13µM | ? | ?
COc1cc(Br)cc(/C=N/NC(=O)Cc2ccccc2)c1O | i | 13µM | i | i
CCCCCCn1c(=O)n2n(c1=O)C[C@]1(OC(=O)Nc3c(C)noc3C)CN(S(=O)(=O)c3ccc(C)cc3)C[C@]1(O)C2 | ? | nt | nt | i
CC1=C/C(=N\OS(=O)(=O)c2ccccc2)C(C)=CC1=O | 4.5µM | ? | ? | -100
Cc1oc(C(C)(C)C)cc1C(=O)NC1CCN(Cc2ccccc2)CC1 | i | ? | 10µM | i
C=CCSc1nc2ccccc2c(=O)n1C1CCOC(C)(C)C1 (stereo unspecified) | i | i | i | i
C#C[C@]1(O)CCC2C3C(=O)C=C4C(Cl)=CCC[C@]4(C)C3CC[C@@]21C (stereo partly specified) | i | i | i | -79.7
O=C(c1cc(F)ccc1F)C1CCCN(Cc2cccn2-c2ccccn2)C1 (stereo unspecified) | i | nt | nt | i
C=CCOc1ccccc1CN1CCC(C(=O)Nc2cccc(-c3ccn[nH]3)c2)CC1 | i | nt | nt | -64
SMILES | FMDV antiviral | LASV entry inh | Marburg entry inh | HCMV inh
Cc1ccc(NC(=O)CN2CCc3ccccc3C2)cc1S(=O)(=O)N(C)C | i | i | i | i
CN(C)S(=O)(=O)c1cc(NC(=O)c2ccc(-n3ccnc3)c([N+](=O)[O-])c2)ccc1Cl | ? | ? | ? | -71
Cc1cc(C)c(CN2CCC(CO)(CCOc3ccccc3)CC2)cc1C | i | ? | 11µM | i
CCOc1cc(C2c3c(-c4ccccc4O)n[nH]c3C(=O)N2Cc2cccnc2)ccc1O (stereo unspecified) | i | i | i | i
CC(C)(C)c1cc(C(=O)Nc2ccc(F)cc2)n(Cc2ccc(F)cc2)n1 | ? | nt | nt | -92
Cn1cc([C@@H]2C[C@H]3CN(C4CCCC4)C(=O)[C@]34CCCN24)c(-c2ccccc2)n1 | i | i | i | i
CCOC(=O)CSc1nc2ccccc2c(=O)n1CC | i | i | i | i
COc1ccc(CNC(=O)c2cc3ccccn3n2)c(OC)c1 | i | i | nt | i
Cc1ccc(C(=O)NC(=S)Nc2cccnc2Cl)cc1 | i | ? | ? | i
COc1ccc(NC(=O)c2ccc(-c3ccc([N+](=O)[O-])cc3)o2)cc1 | i | i | ? | -61
Cc1cc(-c2ccc(N=Nc3ccc4c(S(=O)(=O)O)cc(S(=O)(=O)O)c(N)c4c3O)c(C)c2)ccc1N=Nc1ccc2c(S(=O)(=O)O)cc(S(=O)(=O)O)c(N)c2c1O | 31.6µM | ? | ? | nt
Cc1ccc(Cn2cnc3nc4c(cc3c2=O)CC(C)CC4)cc1 (stereo unspecified) | i | i | nt | i
Cc1cc(OCC(=O)NCCc2c[nH]c3ccccc23)c2c(C)c(C)c(=O)oc2c1 | i | nt | nt | i
COC(=O)c1c(N2C(=O)[C@H]3[C@@H](C2=O)[C@]2(C(=O)Nc4c2ccc(C)c4C)N2CCC[C@@H]32)sc(C)c1C | ? | i | ? | i
COc1ccc(/C=C/C(=O)C2CC2)cc1COc1cccc(C)c1C | ? | 7.1µM | ? | i
O=C(COC(=O)Cc1ccccc1)Nc1ncc(Cl)cc1Cl | i | i | i | ?
Cc1ccc(Cc2c(-c3ccc(C)cc3)nc3cc(C)ccn23)cc1 | i | nt | nt | i
Fc1ccc(NC(=S)Nc2nccs2)cc1 | i | nt | nt | -115
Cc1c(C2(O)CCCCC2)[nH]c2cc(C(F)(F)F)ccc12 | ? | nt | nt | i
COc1c(F)c(F)cc2c(=O)c(C(=O)O)cn(C3CC3)c12 | i | i | ? | -61
C=C1CCC[C@]2(C)C[C@H]3OC(=O)C(CN4CCCCC4CO)[C@H]3CC12 (stereo partly specified) | ? | i | 11.2µM | -92.1
CCOC(=O)c1ccccc1Nc1cc(C)nc2nc(-c3ccco3)nn12 | i | ? | nt | i
CCCC(C(=O)NC1CCCC1)N(Cc1ccc(F)cc1)C(=O)c1snc(C(N)=O)c1N (stereo unspecified) | i | ? | ? | i
COc1cccc(-c2ccccc2C2=CC(=O)CC(C)(C)C2=O)c1 | i | nt | nt | i
O=[N+]([O-])c1oc2ccc3ccccc3c2c1CCO | i | i | ? | -102
SMILES | FMDV antiviral | LASV entry inh | Marburg entry inh | HCMV inh
COc1cc(/C=C(\NC(=O)c2ccccc2)C(=O)NCCO)c([N+](=O)[O-])cc1OC | ? | i | i | i
Cc1cc(C)n(-c2nc(Nc3ccccc3C(F)(F)F)nc(-n3nc(C)cc3C)n2)n1 | ? | ? | 10µM | -98.4
O=C(COc1ccccc1)NC1CCS(=O)(=O)C1 (stereo unspecified) | i | i | i | i
CN(C)c1ccc(CN2CCc3nc(N4CCN(c5ccccn5)CC4)ncc3C2)cc1 | 7.9µM | ? | nt | i
CCc1ccc(NC(=O)COC(=O)C2(c3ccc(Cl)cc3)CCCC2)cc1 | 20µM | i | i | i
COc1ccc(N/N=C(\C=N\O)C(=O)c2ccc(OC)cc2)cc1 | i | 2.82µM | ? | i
CCOC(=O)[C@]12Cc3cc4ccccc4cc3[C@H]1N(Cc1ccccc1)C(=O)c1ccccc12 | ? | nt | nt | -97
C1=CC2=NC34CCCCC3CC3=C(CCCC3)N4C2=CC1=NC1CCCCC1 (stereo unspecified) | 28µM | nt | nt | nt
Cc1ccc2[nH]cc(C(c3ccccc3)c3cccs3)c2c1 (stereo unspecified) | ? | i | ? | -79
CC1(C)CC2(C)OC(=N)C1(C#N)C2(C#N)C#N (stereo unspecified) | 22.4µM | ? | ? | i
Cc1cc(Nc2ccc(Cl)cc2)nc(NCc2ccccc2)n1 | 32µM | ? | ? | i
C=CCn1c(SCC(=O)NCCO)nc2sc(C)c(C)c2c1=O | 3.5µM | i | i | i
FC(F)(F)c1cc(Cl)c2nc(-c3ccco3)c(Cc3ccccc3C(F)(F)F)n2c1 | ? | nt | nt | -66

From PubChem BioAssay
